Measurements: PubChem BioAssay (EPA / NIEHS)
Several values for one entry are separate records, joined by “and”; a condition that tells them apart may be missing. Equal values may be shown once. Activity calls are given as the source filed them. How the source made its calls: active means hit-call score of the fitted dose curve at least 0.9, where 1 is the maximum; inactive means score below 0.9.

How the values were obtained:
[1] = read-out: Vascular endothelial growth factor receptor 2 (Homo sapiens) (UniProt P35968); experiment: BSK_4H_VEGFRII: BioMAP Diversity Plus: 4H Assay for Vascular endothelial growth factor receptor 2 (VEGFR2) Biomarker Activity (AID 2283031); conditions: primary human endothelial cells (HUVEC); actives raise or lower the signal;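 on AC50: cell-surface VEGFR2 protein level quantified by ELISA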
Procedure, shortened: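 Measured by ELISA after 24 h of compound treatment: VEGFR2 on primary human umbilical vein endothelial cells, fitted in both directions relative to DMSO. Parallel cultures received SRB staining (560 nm) for overt cytotoxicity.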

[2] = read-out: Human Leukocyte Antigen - DR isotype (HLADR), HLA-DRA (gene 3122); experiment: BSK_BE3C_HLADR: BioMAP Diversity Plus: BE3C Assay for Human Leukocyte Antigen - DR isotype (HLADR) Biomarker Activity (AID 2283032); conditions: primary human bronchial epithelial cells; actives raise or lower the signal
Procedure, shortened: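 Human primary bronchial epithelial cells in the BE3C system were exposed to chemicals for 24 h, after which HLA-DR levels were quantified by ELISA. Activity was fitted bidirectionally, gain or loss of signal, against DMSO as negative control and baseline.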

[3] = read-out: Vascular cell adhesion molecule 1 (VCAM1), VCAM1 (gene 7412); experiment: BSK_4H_VCAM1: BioMAP Diversity Plus: 4H Assay for Vascular cell adhesion molecule 1 (VCAM1) Biomarker Activity (AID 2283033); conditions: primary human endothelial cells (HUVEC); actives raise or lower the signal
Procedure, shortened: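 Primary human umbilical vein endothelial cells were exposed to chemicals for 24 h, after which VCAM-1 was quantified by ELISA. Responses were fitted bidirectionally against DMSO as negative control and activity baseline.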

[4] = read-out: Monokine induced gamma interferon (MIG), CXCL9 (gene 4283); experiment: BSK_BE3C_MIG: BioMAP Diversity Plus: BE3C Assay for Monokine induced gamma interferon (MIG) Biomarker Activity (AID 2283035); conditions: primary human bronchial epithelial cells; actives raise or lower the signal
Procedure, shortened: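 Primary human bronchial epithelial cells treated for 24 h; MIG levels measured by ELISA, fitted bidirectionally versus DMSO. Parallel SRB total-protein staining assessed cytotoxicity.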

[5] = read-out: Transforming growth factor beta 1 (TGFb1), TGFB1 (gene 7040); experiment: BSK_BE3C_TGFb1: BioMAP Diversity Plus: BE3C Assay for Transforming growth factor beta 1 (TGFb1) Biomarker Activity (AID 2283036); conditions: primary human bronchial epithelial cells; actives raise or lower the signal
Procedure, shortened: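 Human primary bronchial epithelial cells (BE3C system) were dosed with chemical and TGF-b1 levels measured by ELISA at 24 h. Activity was fitted bidirectionally relative to DMSO negative control as baseline.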

[6] = read-out: Plasminogen activator inhibitor-1 (PAI1), SERPINE1 (gene 5054); experiment: BSK_BE3C_PAI1: BioMAP Diversity Plus: BE3C Assay for Plasminogen activator inhibitor-1 (PAI1) Biomarker Activity (AID 2283037); conditions: primary human bronchial epithelial cells; actives raise or lower the signal
Procedure, shortened: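 Human primary bronchial epithelial cells were exposed to chemical for 24 h, then PAI-1 was quantified by ELISA. Activity was fitted bidirectionally relative to the DMSO negative control baseline.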

[7] = read-out: urokinase plasminogen activator (uPA), PLAU (gene 5328); experiment: BSK_BE3C_uPA: BioMAP Diversity Plus: BE3C Assay for urokinase plasminogen activator (uPA) Biomarker Activity (AID 2283038); conditions: primary human bronchial epithelial cells; actives raise or lower the signal
Procedure, shortened: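 ELISA for uPA on human primary bronchial epithelial cultures 24 h post-treatment, gain or loss against DMSO. Parallel SRB staining (0.1% after 10% TCA fixation, 560 nm) assessed overt cytotoxicity.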

[8] = read-out: Urokinase-type plasminogen activator receptor (uPAR), PLAUR (gene 5329); experiment: BSK_BE3C_uPAR: BioMAP Diversity Plus: BE3C Assay for Urokinase-type plasminogen activator receptor (uPAR) Biomarker Activity (AID 2283039); conditions: primary human bronchial epithelial cells; actives raise or lower the signal
Procedure, shortened: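 Primary human bronchial epithelial cells were dosed with chemical and harvested 24 h later; uPAR was quantified by ELISA. Activity was fitted bidirectionally against DMSO as negative control and baseline.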

[9] = read-out: Interleukin-6 (IL6), IL6 (gene 3569); experiment: BSK_CASM3C_IL6: BioMAP Diversity Plus: CASM3C Assay for Interleukin-6 (IL6) Biomarker Activity for (AID 2283040); conditions: primary human coronary artery smooth muscle cells; actives raise or lower the signal

Measured: AC50

O=C(Nc1ccccc1)Nc1ccnc(Cl)c1
inactive: [1] | [3] | [4] | [5] | [6] | [7] | [9]
active: [2] 34.7 µM | [8] 0.807 µM

OC(c1ccc(Cl)cc1)(c1cncnc1)c1ccccc1Cl (stereo not given)
active: [2] 25.9 µM
inactive: [1] | [3] | [4] | [5] | [6] | [7] | [8] | [9]

COC(=O)N(OC)c1ccccc1COc1ccn(-c2ccc(Cl)cc2)n1
active: [2] 3.97 µM | [6] 5.65 µM
inactive: [1] | [3] | [4] | [5] | [7] | [8] | [9]

Cc1cc(Cl)ccc1OCC(=O)O
inactive: [1] | [2] | [3] | [4] | [5] | [6] | [7] | [8] | [9]

Fc1ccc(Oc2ccnc3cc(Cl)cc(Cl)c23)cc1
active: [1] 27.2 µM | [2] 24.3 µM | [3] 30.1 µM | [4] 34.3 µM | [5] 32.9 µM | [6] 30.3 µM | [7] 36.5 µM | [8] 34.2 µM | [9] 11.4 µM

CCc1nn(C)c(C(=O)NCc2ccc(C(C)(C)C)cc2)c1Cl
active: [2] 18.3 µM | [3] 6.81 µM | [4] 29.4 µM | [6] 31.9 µM | [7] 30.6 µM | [8] 27.3 µM
inactive: [1] | [5] | [9]

CCOC(=O)CC(SP(=S)(OC)OC)C(=O)OCC (stereo not given)
inactive: [1] | [2] | [3] | [4] | [5] | [6] | [7] | [8] | [9]

COP(N)(=O)SC (stereo not given)
active: [2] 5.27 µM
inactive: [1] | [3] | [4] | [5] | [6] | [7] | [8] | [9]

N#Cc1cc(Br)c(O)c(Br)c1
active: [2] 11.9 µM | [3] 32 µM | [6] 12.8 µM
inactive: [1] | [4] | [5] | [7] | [8] | [9]

CCCN(CCC)c1c([N+](=O)[O-])cc(S(N)(=O)=O)cc1[N+](=O)[O-]
active: [2] 35 µM [middle of 4 runs] | [3] 38.1 µM [middle of 4 runs] | [4] 38.4 µM [middle of 4 runs] | [5] 31.3 µM and 31.1 µM and 36.7 µM | [6] 34.2 µM [middle of 4 runs] | [7] 33.6 µM [middle of 4 runs] | [8] 38.1 µM [middle of 4 runs] | [9] 35.2 µM [middle of 4 runs]

CC(C)(C)c1ccc(CSc2cnn(C(C)(C)C)c(=O)c2Cl)cc1
active: [1] 12.3 µM | [2] 7.02 µM | [5] 0.832 µM | [6] 14.2 µM
inactive: [3] | [4] | [7] | [8] | [9]

C=CC1(C)OC(=O)N(c2cc(Cl)cc(Cl)c2)C1=O (stereo not given)
inactive: [1] | [2] | [3] | [4] | [5] | [6] | [7] | [8] | [9]

COc1ccc(C(c2ccc(OC)cc2)C(Cl)(Cl)Cl)cc1
inactive: [4] | [5] | [7] | [8]
active: [1] 31.2 µM | [2] 17.4 µM | [3] 25.1 µM | [6] 14.3 µM | [9] 14 µM

COC(=O)c1ccccc1C(=O)OC
inactive: [1] | [2] | [3] | [4] | [5] | [6] | [7] | [8] | [9]
